Test results: PubChem BioAssay (EPA / NIEHS)
Active and inactive are the calls of the source. Rule for the calls: active = hit-call score of the fitted dose curve at least 0.9, where 1 is the maximum; inactive = score below 0.9.

experiment: CCTE_Padilla_ZF_Score.Swim_bladder: CCTE's 144 Hour Post-fertilization zebrafish Assay Score for Swim Bladder Malformation, Padilla Lab (AID 2284408)
Procedure: CCTE_Padilla_ZF_Phenotype_Score is a whole embryo, multiplexed assay using zebrafish ova exposed for 144 hours post fertilization on a 96-well plate.CCTE_Padilla_ZF_Score.Swim_bladder is one of one assay component(s) measured or calculated from the CCTE_Padilla_ZF_Phenotype_Score assay. It is designed to make measurements of zebrafish development as detected with brightfield microscopy of developing zebrafish embryos.Data from the assay component CCTE_Padilla_ZF_Score.Swim_bladder was analyzed into 1 assay endpoints. This assay endpoint, CCTE_Padilla_ZF_Score.Swim_bladder, was analyzed in the positive analysis fitting direction relative to DMSO as the negative control and baseline of activity. Using a type of viability reporter, gain-of-signal activity can be used to understand changes in developmentals as they relate to the whole embryo. To generalize the intended target to other relatable targets, this assay endpoint is annotated to the zebrafish development intended target family, where the subfamily is swim bladder morphogenesis.
Zebrafish husbandry: Wild type adult zebrafish (Danio rerio; undefined outbred stock obtained from Aquatic Research Organisms, Hampton, NH, 03842) were housed in an AAALAC-approved animal facility at 28C with a 14:10 h light: dark cycle (lights on at 08:30 h). Adult fish (2-3 females per male; density = 15-20 adults per tank) were kept in one of several 9-liter (L) flow-through colony tanks (Aquaneering Inc., San Diego, CA). All adults in a colony tank were placed in a 2 L (static) breeding tank (Aquatic Habitats, Apopka, FL) one hour prior to light onset. Typically, adults from two to three colony tanks were mated on the same day. Two hours after light onset the adults were returned to the colony tank. All embryos were gathered from each breeder tank, pooled, and placed in a 28C water bath for 2 h, followed by two washes with 0.06% bleach (v/v) in 10% Hanks' Balanced Salt Solution (13.7 mM NaCl 0.54 mM KCl, 25 uM Na2HPO4, 130 uM CaCl2 100 um MgSO4 and 420 um NaHCO3,), hereafter referred to as Hanks' solution, for 5 min in order to remove any residual bacteria or fungi. Immediately following washing, the embryos were examined, and healthy embryos were separated from dead or unfertilized eggs and moved into fresh Hanks'. Chemical exposures: Zebrafish embryos were exposed in 96-well plates. Between 6- and 8-hours post fertilization (hpf), healthy embryos (with chorions) were transferred, one embryo per well, into 96 well (0.5 mL) microtiter plates (Cell Culture-Treated, Flat-Bottom Microplate 96 well [Corning Costar, Kennebunk, ME; Cat 09-761-145]) filled with 200 uL of Hanks' solution. A random number generator was used to assign the order in which the rows of embryos were plated in 96 well plates each week. After plating, the embryos were dosed with 0.8 uL of the chemical dosing solution then immediately sealed with AlumaSeal II (Excel Scientific Inc, Victorville, CA) to prevent volatilization of the chemicals, and then placed in a leakproof secondary container. These containers were placed in an incubator maintained on a 14:10 h light: dark cycle at 26C for rearing. On 5 dpf, live larvae were gently moved out of the plate with test chemicals and into a new 96 well mesh plate (Millipore Corp., Bedford, MA) with just the Hanks' solution. Once within the mesh well plate, the animals were rinsed with 400 uL of fresh Hanks' three times, and then the plates were covered with a non-adhesive material (Microseal A, BioRad, Hercules, CA), plate lid added, and then plate sides wrapped in Parafilm (PM992, Bermis Company, Neenah, WI), and returned to the incubator. […]

Structure (SMILES) | AC50 | outcome
O=C(CC(=O)C(F)(F)C(F)(F)C(F)(F)F)c1cccs1 | 2.41 µM (active) | 
CN(CCO)S(=O)(=O)C(F)(F)C(F)(F)C(F)(F)C(F)(F)C(F)(F)C(F)(F)C(F)(F)C(F)(F)F |  | inactive
FC(F)=C(F)C(F)(F)C(F)(F)C(F)(F)C(F)F |  | inactive
FC(F)(F)N1C(F)(F)C(F)(F)OC(F)(F)C1(F)F |  | inactive
C=CC(F)(F)C(F)(F)C(F)(F)C(F)(F)F |  | inactive
COC(=O)C(F)(F)C(F)(F)C(F)(F)C(F)(F)C(F)(F)F |  | inactive
FCOC(C(F)(F)F)C(F)(F)F |  | inactive
O=P(O)(O)CCC(F)(F)C(F)(F)C(F)(F)C(F)(F)C(F)(F)C(F)(F)F |  | inactive
FC(F)(F)C1(F)C(F)(F)C(F)(F)C(F)(F)C1(F)F |  | inactive
C=CC(=O)OCCC(F)(F)C(F)(F)C(F)(F)C(F)(F)C(F)(F)C(F)(F)C(F)(F)C(F)(F)F |  | inactive
FC(F)(F)C1(F)C(F)(F)C(F)(F)C(F)(F)C(F)(C(F)(F)F)C1(F)F (centres undefined) |  | inactive
O=C1OC(=O)C(F)(F)C1(F)F |  | inactive
O=C(OC(=O)C(F)(F)C(F)(F)F)C(F)(F)C(F)(F)F |  | inactive
O=C(F)C(F)(F)C(F)(F)C(F)(F)C(=O)F |  | inactive
FC1(F)C=CC(F)(F)C1(F)F |  | inactive
O=C(O)CCC(F)(F)C(F)(F)C(F)(F)C(F)(F)C(F)(F)C(F)(F)F | 10.4 µM (active) | 
O=C(O)C(F)(F)OC(F)(F)C(F)(F)OC(F)(F)C(F)(F)OC(F)(F)C(F)(F)C(F)(F)C(F)(F)F | 3.2 µM (active) | 
NC(C(F)(F)F)C(F)(F)F |  | inactive
O=C(O)CCC(F)(F)C(F)(F)C(F)(F)C(F)(F)C(F)(F)F | 10.9 µM (active) | 
O=CC(F)(F)C(F)(F)C(F)(F)C(F)F |  | inactive
FC(OC(F)(F)C(F)(F)C(F)(F)F)C(F)(F)F (centres undefined) |  | inactive
O=CC(F)(F)C(F)(F)C(F)(F)F |  | inactive
OCC(F)(F)C(F)(F)C(F)(F)C(F)(F)C(F)(F)C(F)(F)C(F)(F)C(F)(F)C(F)(F)C(F)(F)C(F)(F)F |  | inactive
O=P(O)(O)CCC(F)(F)C(F)(F)C(F)(F)C(F)(F)C(F)(F)C(F)(F)C(F)(F)C(F)(F)F | 10 µM (active) | 
